Records with an inconclusive call do not appear. Where a call stands in place of a potency, no number is given. Calls of active or inactive are those of the source. Unless noted, calls follow the shape of the dose curve; as a rule, active = well fitted curve in the direction sought with a large enough effect in the repeat runs; inconclusive = weak or mixed curves; inactive = no such curve, though single readings can be large; an effect the other way counts as inactive or inconclusive.
What was measured:
[1] = target: Estrogen receptor beta (Homo sapiens) (UniProt Q92731); assay: qHTS assay to identify small molecule agonists of the estrogen receptor beta (ER-beta) signaling pathway (AID 1259377; active = well fitted activation curve with a large enough effect in the signal ratio in the repeat runs, not every such curve was filed as active; the % refers to the signal ratio)
Sequence of Estrogen receptor beta (Homo sapiens) (Q92731 whole entry, looked up): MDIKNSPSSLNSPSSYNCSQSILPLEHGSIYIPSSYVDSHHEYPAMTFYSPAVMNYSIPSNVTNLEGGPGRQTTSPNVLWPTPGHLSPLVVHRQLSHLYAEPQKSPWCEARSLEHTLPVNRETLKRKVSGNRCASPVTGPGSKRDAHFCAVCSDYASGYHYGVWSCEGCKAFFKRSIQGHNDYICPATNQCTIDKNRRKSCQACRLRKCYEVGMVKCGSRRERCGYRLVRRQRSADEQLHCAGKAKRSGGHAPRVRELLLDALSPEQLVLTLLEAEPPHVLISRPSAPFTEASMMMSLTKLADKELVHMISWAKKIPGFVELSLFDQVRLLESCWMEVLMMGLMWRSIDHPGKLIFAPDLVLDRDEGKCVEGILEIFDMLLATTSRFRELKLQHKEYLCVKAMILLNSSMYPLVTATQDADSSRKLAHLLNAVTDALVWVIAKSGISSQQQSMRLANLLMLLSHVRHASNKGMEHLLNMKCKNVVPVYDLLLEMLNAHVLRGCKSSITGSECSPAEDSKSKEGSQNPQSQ
In short: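 Screening used GripTite ER-beta-UAS-bla cells held in 2% charcoal-stripped FBS medium. After overnight (16 hr) compound incubation at 37C, beta-lactamase activity was detected with a FRET substrate by fluorescence.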

[2] = qHTS assay to identify small molecule agonists or antagonists of the thyroid stimulating hormone receptor (TSHR) signaling pathway - wild type cell line counter screen (AID 1259384; calls by dose curve)
In short: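 Wild-type Hek293 cells, 800/well, 18 h at 37C, then compound with Ro20-1724 for 30 min RT. cAMP by HTRF (cAMP-d2/anti-cAMP cryptate), 1 h RT, fluorescence read. 15 concentrations, triplicates.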

[3] = target: Thyrotropin receptor (Homo sapiens) (UniProt P16473); assay: qHTS assay to identify small molecule antagonists of the thyroid stimulating hormone receptor (TSHR) signaling pathway (AID 1259385; calls by dose curve; also: nearly all actives have a fitted effect of over 20% in size; also: potency is read from the fitted curve at half-maximal effect)
Sequence of Thyrotropin receptor (Homo sapiens) (P16473 whole entry, looked up): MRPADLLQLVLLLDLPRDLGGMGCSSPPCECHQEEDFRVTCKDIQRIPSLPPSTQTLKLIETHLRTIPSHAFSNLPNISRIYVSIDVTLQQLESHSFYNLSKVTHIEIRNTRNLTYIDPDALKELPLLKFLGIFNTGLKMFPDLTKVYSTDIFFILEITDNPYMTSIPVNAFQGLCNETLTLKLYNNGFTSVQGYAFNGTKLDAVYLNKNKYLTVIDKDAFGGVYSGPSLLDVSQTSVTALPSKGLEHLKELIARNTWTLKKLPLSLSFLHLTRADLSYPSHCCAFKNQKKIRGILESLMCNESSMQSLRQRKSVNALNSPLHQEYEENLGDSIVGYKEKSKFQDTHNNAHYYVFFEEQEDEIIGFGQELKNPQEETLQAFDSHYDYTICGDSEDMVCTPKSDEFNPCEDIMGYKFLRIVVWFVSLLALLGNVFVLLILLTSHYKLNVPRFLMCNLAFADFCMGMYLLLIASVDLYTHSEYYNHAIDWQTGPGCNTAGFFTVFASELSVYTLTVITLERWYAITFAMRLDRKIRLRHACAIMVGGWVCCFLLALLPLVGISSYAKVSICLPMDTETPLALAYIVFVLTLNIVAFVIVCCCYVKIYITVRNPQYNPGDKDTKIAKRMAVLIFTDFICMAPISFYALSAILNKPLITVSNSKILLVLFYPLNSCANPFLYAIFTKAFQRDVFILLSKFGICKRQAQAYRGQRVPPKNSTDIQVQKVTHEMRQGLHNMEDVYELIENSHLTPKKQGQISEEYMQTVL
In short: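 TSHR-HEK293 cells (800/well) plated 18 h, then compounds with Ro20-1724 and TSH at 1.5 ng/mL final, 30 min at room temperature. cAMP quantified by HTRF (cAMP-d2/anti-cAMP-cryptate, 1 h); 15 concentrations in triplicate.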

[4] = target: Progesterone receptor (Homo sapiens) (UniProt P06401); assay: qHTS assay to identify small molecule agonists of the progesterone receptor (PR) signaling pathway (AID 1346784; calls by dose curve; also: nearly all actives have a fitted effect of over 30% in size)
Sequence of Progesterone receptor (Homo sapiens) (P06401 whole entry, looked up): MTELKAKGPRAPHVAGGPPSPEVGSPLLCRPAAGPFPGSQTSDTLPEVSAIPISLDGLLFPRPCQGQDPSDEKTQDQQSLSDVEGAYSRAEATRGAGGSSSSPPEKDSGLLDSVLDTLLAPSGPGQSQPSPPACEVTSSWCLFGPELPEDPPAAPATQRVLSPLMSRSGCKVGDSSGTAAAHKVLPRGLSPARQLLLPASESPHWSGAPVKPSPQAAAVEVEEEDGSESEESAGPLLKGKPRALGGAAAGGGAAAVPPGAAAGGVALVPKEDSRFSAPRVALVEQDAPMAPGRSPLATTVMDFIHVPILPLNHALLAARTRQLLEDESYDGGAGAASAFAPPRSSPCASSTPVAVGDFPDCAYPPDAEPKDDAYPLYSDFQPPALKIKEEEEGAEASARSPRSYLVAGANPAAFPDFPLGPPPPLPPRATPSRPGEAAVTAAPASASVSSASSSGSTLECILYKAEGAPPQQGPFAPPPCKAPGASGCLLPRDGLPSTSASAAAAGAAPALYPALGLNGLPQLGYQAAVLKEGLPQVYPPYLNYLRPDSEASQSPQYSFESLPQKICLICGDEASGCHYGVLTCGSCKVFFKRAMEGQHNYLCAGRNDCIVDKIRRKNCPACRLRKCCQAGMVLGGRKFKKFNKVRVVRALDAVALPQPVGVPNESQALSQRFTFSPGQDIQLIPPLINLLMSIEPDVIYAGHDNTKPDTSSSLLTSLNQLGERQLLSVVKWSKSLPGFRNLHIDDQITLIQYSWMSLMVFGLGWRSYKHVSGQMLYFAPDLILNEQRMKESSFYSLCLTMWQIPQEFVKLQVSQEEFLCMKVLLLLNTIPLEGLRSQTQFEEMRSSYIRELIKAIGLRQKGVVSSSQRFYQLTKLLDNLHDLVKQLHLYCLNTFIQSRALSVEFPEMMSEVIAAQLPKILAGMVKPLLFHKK
In short: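 Seed PR-UAS-bla HEK 293T cells (2% charcoal-stripped FBS), incubate 6 hr at 37C; add compounds in DMSO, 16 hr at 37C; add LiveBLAzer B/G substrate, 2 hr RT; read fluorescence intensity.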

[5] = qHTS assay to identify small molecule antagonists of the TGF-beta/Smad signaling pathway - cell viability counter screen (AID 1346824); also: nearly all actives have a fitted effect of over 50% in size
In short: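 SBE-bla HEK 293T cells, incubated overnight, then compound plus 0.25 ng/mL TGF-beta1 (stock added) for 5 hr at 37 C. Viability was read in the same wells by CellTiter-Glo luminescence after 30 min at room temperature.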

[6] = qHTS assay to identify small molecule agonists of the TGF-beta/Smad signaling pathway - cell viability counter screen (AID 1346829); also: top concentration of the series differs between compounds; nearly all actives have a fitted effect of over 45% in size
In short: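 HEK 293T SBE-bla line, 5 hr compound exposure at 37 C, multiplexed CellTiter-Glo viability read by luminescence.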

[7] = qHTS assay to identify small molecule agonists of the TGF-beta/Smad signaling pathway (AID 1346859; active = well fitted activation curve with a large enough effect in the signal ratio in the repeat runs, not every such curve was filed as active; the % refers to the signal ratio; also: series mostly up to about 77 µM)
In short: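 Beta-lactamase reporter activity downstream of Smad binding elements was measured in stably transfected HEK 293T cells; compounds were incubated for 5 hr, substrate for 2 hr at room temperature.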

[8] = Human pregnane X receptor (PXR) small molecule agonists, qHTS cell viability counter screen (AID 1346977); also: nearly all actives have a fitted effect of over 50% in size; also: potency is read from the fitted curve at half-maximal effect
In short: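 After a 5hr pre-incubation, PXR-Luc HepG2 cells received compounds plus positive control in DMSO and were kept 24hr at 37C. Cell viability was quantified by fluorescence from CellTiter-Fluor added for the final hour.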

[9] = target: Estrogen receptor beta (Homo sapiens) (UniProt Q92731); assay: qHTS assay to identify small molecule antagonists of the estrogen receptor beta (ER-beta) signaling pathway (AID 1259378; active = well fitted inhibition curve with a large enough effect in the signal ratio in the repeat runs, not every such curve was filed as active; the % refers to the signal ratio)
In short: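 ER-beta-UAS-bla HEK293T cells in 2% charcoal-stripped FBS medium treated with compound plus 1nM final 17-beta-estradiol for 16 hr at 37C. Beta-lactamase reporter read by FRET substrate fluorescence after 2 hours at room temperature.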

[10] = qHTS assay to identify small molecule agonists of the androgen receptor (AR) signaling pathway in the presence of an antagonist - cell viability counter screen (AID 1259379); also: nearly all actives have a fitted effect of over 25% in size; also: potency is read from the fitted curve at half-maximal effect
In short: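 MDA-kb2 viability measured by CellTiter-Fluor fluorescence in the same wells as the luciferase signal; nilutamide 3.0uM final; 15-point compound titration; 16 hr at 37C.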

[11] = qHTS assay to identify small molecule agonists of the estrogen receptor beta (ER-beta) signaling pathway - cell viability counter screen (AID 1259380); also: nearly all actives have a fitted effect of over 30% in size; also: potency is read from the fitted curve at half-maximal effect
In short: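 Measured: luminescence from CellTiter-Glo after 30 min at room temperature, added to wells already read for the LiveBLAzer FRET reporter (2 hr substrate); ER-beta-UAS-bla HEK293T cells had 16 hr compound treatment at 37C, 5% CO2.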

[12] = target: Androgen receptor (Homo sapiens) (UniProt P10275); assay: qHTS assay to identify small molecule agonists of the androgen receptor (AR) signaling pathway in the presence of an antagonist (AID 1259381; calls by dose curve; also: nearly all actives have a fitted effect of over 15% in size; also: potency is read from the fitted curve at half-maximal effect)
Sequence of Androgen receptor (Homo sapiens) (P10275 whole entry, looked up): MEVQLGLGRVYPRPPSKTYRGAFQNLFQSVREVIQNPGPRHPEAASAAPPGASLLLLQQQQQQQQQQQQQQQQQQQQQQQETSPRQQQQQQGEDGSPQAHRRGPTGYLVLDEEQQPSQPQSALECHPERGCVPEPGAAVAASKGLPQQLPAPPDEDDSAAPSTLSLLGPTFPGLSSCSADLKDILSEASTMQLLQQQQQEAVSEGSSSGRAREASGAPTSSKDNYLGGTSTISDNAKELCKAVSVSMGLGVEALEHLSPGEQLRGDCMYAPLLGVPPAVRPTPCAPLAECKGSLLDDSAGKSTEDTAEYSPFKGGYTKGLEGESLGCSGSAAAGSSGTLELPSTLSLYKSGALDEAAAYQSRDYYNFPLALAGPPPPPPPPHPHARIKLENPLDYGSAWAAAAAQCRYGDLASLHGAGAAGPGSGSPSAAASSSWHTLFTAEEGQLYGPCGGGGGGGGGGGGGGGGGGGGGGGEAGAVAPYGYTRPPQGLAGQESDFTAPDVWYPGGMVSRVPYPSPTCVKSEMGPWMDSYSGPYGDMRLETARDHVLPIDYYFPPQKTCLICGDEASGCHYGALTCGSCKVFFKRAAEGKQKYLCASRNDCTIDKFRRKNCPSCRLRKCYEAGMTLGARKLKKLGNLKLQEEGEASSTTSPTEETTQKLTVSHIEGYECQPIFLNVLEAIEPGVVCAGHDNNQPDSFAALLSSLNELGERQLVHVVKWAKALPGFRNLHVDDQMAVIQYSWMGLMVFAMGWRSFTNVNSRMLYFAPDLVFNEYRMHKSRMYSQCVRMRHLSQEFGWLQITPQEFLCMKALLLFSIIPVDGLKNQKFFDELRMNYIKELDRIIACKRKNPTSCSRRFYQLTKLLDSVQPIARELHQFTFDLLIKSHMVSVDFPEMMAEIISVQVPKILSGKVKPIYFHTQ
In short: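 Luminescent ONE-Glo read, 30min at room temperature, follows 16hr compound exposure (15 concentrations) of MDA-kb2 cells at 37C, 0% CO2, with nilutamide added at 3.0uM final.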

[13] = qHTS assay to identify small molecule antagonists of the estrogen receptor beta (ER-beta) signaling pathway - cell viability counter screen (AID 1259382); also: series mostly up to about 92 µM; nearly all actives have a fitted effect of over 55% in size
In short: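 Readout: luminescence, CellTiter-Glo, same wells as bla assay. System: ER-beta-UAS-bla GripTite HEK293T, 2% charcoal-stripped FBS. Exposure: compounds plus 1nM 17-beta-estradiol, 16 hr, 37C.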

[14] = target: Estrogen receptor (Homo sapiens) (UniProt P03372); assay: qHTS assay to identify small molecule agonists of the estrogen receptor alpha (ER-alpha) signaling pathway in the presence of an antagonist (AID 1259383; calls by dose curve; also: top concentration of the series differs between compounds; nearly all actives have a fitted effect of over 15% in size)
Sequence of Estrogen receptor (Homo sapiens) (P03372 whole entry, looked up): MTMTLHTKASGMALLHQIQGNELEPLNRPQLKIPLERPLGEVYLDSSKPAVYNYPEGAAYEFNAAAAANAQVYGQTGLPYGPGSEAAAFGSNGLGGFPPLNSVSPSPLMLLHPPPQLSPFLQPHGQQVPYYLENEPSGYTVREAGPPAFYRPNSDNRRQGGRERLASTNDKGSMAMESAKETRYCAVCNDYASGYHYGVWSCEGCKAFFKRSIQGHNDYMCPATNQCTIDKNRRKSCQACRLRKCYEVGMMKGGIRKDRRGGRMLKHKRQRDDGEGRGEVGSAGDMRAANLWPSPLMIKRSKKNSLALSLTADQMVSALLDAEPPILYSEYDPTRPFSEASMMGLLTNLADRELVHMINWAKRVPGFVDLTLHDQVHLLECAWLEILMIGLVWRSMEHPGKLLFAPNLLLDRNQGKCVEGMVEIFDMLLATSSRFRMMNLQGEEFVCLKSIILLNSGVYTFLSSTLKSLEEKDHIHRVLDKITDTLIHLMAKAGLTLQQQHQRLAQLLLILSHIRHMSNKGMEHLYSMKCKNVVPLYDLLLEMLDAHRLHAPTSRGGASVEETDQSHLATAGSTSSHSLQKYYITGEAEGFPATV
In short: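 Quantitative HTS confirmation: compounds titrated at 15 concentrations onto estrogen-deprived VM7Luc4E2 cells carrying a four-ERE luciferase construct, with ICI-182,780 present at 10.0nM final. Signal is luminescence after 22hr exposure.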

[15] = qHTS assay to identify small molecule agonists of the estrogen receptor alpha (ER-alpha) signaling pathway in the presence of an antagonist - cell viability counter screen (AID 1259386);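 also: cells exposed to compounds for 22 h at 37 °C before the viability read; nearly all actives have a fitted effect of over 30% in size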; also: potency is read from the fitted curve at half-maximal effect
In short: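 The test measures whether compounds kill ER-alpha reporter cells (VM7Luc4E2) under antagonist co-treatment (ICI-182,780, 10.0nM). Fluorescence from CellTiter-Fluor is read after a 22hr exposure.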

[16] = qHTS assay to identify small molecule antagonists of the progesterone receptor (PR) signaling pathway - cell viability counter screen (AID 1346798); also: nearly all actives have a fitted effect of over 50% in size; also: potency is read from the fitted curve at half-maximal effect
In short: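 Measures cytotoxicity in parallel with the PR antagonist reporter read: HEK293T PR-UAS-bla cells get compound and R5020 for 16 hr, and remaining viable cells are quantified by CellTiter-Glo luminescence.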

[17] = qHTS assay to identify small molecule agonists of the progesterone receptor (PR) signaling pathway - cell viability counter screen (AID 1346799; calls by dose curve; also: nearly all actives have a fitted effect of over 45% in size)
In short: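 Using the same plates as the PR reporter screen, HEK293T PR-UAS-bla cells received compounds for 16 hr at 37C and were then lysed with CellTiter-Glo; luminescence was read 30 min later at room temperature.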

[18] = target: Progesterone receptor (Homo sapiens) (UniProt P06401); assay: qHTS assay to identify small molecule antagonists of the progesterone receptor (PR) signaling pathway (AID 1346795; active = well fitted inhibition curve with a large enough effect in the signal ratio in the repeat runs, not every such curve was filed as active; the % refers to the signal ratio; also: potency is read from the fitted curve at half-maximal effect)
In short: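 Screening used a GripTite HEK293T line with PR-responsive UAS-beta-lactamase. Cells were challenged with compound in the presence of 1 nM R5020 final for 16 hr at 37C; B/G FRET substrate, 2 hr room temperature, fluorescence.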

[19] = target: Thyrotropin-releasing hormone receptor (Homo sapiens) (UniProt P34981); assay: qHTS assay to identify small molecule antagonists of the thyrotropin-releasing hormone receptor (TRHR) signaling pathway (AID 1346877; active = well fitted inhibition curve with a large enough effect in the repeat runs, not every such curve was filed as active; also: series mostly up to about 51 µM)
Sequence of Thyrotropin-releasing hormone receptor (Homo sapiens) (P34981 whole entry, looked up): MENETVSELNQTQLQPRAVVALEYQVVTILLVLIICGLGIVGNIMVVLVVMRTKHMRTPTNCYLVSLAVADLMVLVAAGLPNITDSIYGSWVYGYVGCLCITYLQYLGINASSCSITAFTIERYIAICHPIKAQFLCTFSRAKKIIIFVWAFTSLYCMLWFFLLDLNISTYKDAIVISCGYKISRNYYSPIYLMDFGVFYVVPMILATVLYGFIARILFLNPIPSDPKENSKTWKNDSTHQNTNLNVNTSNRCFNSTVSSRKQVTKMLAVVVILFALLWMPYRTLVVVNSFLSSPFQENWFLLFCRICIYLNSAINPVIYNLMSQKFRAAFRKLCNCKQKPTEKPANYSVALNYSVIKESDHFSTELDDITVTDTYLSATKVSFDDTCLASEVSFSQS
In short: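 Overnight-plated (18 h, 37 °C) HEK293 cells expressing TRHR were dye-loaded 2 h, treated with compound, then stimulated with TRH at 1 nM final. Fluorescence intensity was captured every second for 3 min.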

[20] = target: Thyrotropin-releasing hormone receptor (Homo sapiens) (UniProt P34981); assay: qHTS assay to identify small molecule agonists of the thyrotropin-releasing hormone receptor (TRHR) signaling pathway (AID 1346891; calls by dose curve;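 also: HEK293 cells expressing TRHR with calcium dye readout; series mostly up to about 58 µM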)
In short: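 Overnight-plated (18 h, 37 °C, 5% CO2) TRHR-Hek293 cells; 2 h calcium dye at 37 °C; compound in DMSO; 3-min kinetic fluorescence read.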

SMILES	Potency [1]	outcome [2]	Potency [3]	Potency [4]	Potency [5]	Potency [6]	outcome [7]	Potency [8]	Potency [9]	Potency [10]	Potency [11]	Potency [12]	Potency [13]	Potency [14]	Potency [15]	Potency [16]	Potency [17]	Potency [18]	Potency [19]	Potency [20]
O=c1[nH]c2ccccc2n1CCCN1CCC(n2c(=O)[nH]c3cc(Cl)ccc32)CC1	inactive	inactive	29.8 µM (active)	inactive	inactive	inactive	inactive	26.6 µM (active)												
BrCC(Br)c1ccccc1 (stereo not drawn)		inactive	inactive	inactive	inactive	inactive	inactive	inactive	inactive	inactive	inactive	inactive	inactive	inactive	inactive	inactive	inactive			
ClC1=C(Cl)C2(Cl)C3C(Cl)C=CC3C1(Cl)C2(Cl)Cl (stereo not drawn)	inactive	inactive	inactive	inactive	inactive		inactive			inactive			inactive	inactive	inactive	inactive	inactive			
COC(=O)N(C(=O)N1CO[C@@]2(C(=O)OC)Cc3cc(Cl)ccc3C2=N1)c1ccc(OC(F)(F)F)cc1	inactive		inactive		inactive		inactive	inactive		inactive	inactive	inactive		inactive	inactive					
COC[C@H](C)N(C(=O)CCl)c1c(C)csc1C	inactive			inactive	inactive	inactive	inactive	inactive		inactive	inactive		inactive	inactive	inactive	inactive	inactive	inactive	inactive	inactive
CC(C)OC(=S)S	inactive	inactive	inactive		inactive	inactive	inactive	inactive		inactive	inactive		inactive	inactive	inactive	7.7 µM (active)			inactive	inactive
Oc1ccc2ccc3cccc4ccc1c2c34	inactive	inactive	inactive	inactive	inactive			inactive		inactive	12.2 µM (active)		inactive		inactive	inactive	inactive		inactive	inactive
CC1(C)CC/C(=C/c2ccc(Cl)cc2)C1(O)Cn1cncn1 (stereo not drawn)	inactive	inactive			inactive			inactive		inactive	6.08 µM (active)	17.1 µM (active)		inactive	inactive				inactive	inactive
OC(Cc1ccccc1Cl)(Cn1cncn1)C1(Cl)CC1 (stereo not drawn)	inactive	inactive	inactive	inactive	inactive	inactive				inactive				inactive	inactive					
O=C(CCCN1CCC2(CC1)C(=O)NCN2c1ccccc1)c1ccc(F)cc1	inactive	inactive	inactive	inactive	inactive	inactive	inactive	6.68 µM (active)		inactive	13.3 µM (active)		inactive	inactive		inactive	inactive	inactive		
N#CCCC(Br)(C#N)CBr (stereo not drawn)	inactive	inactive	54.5 µM (active)		inactive	inactive	inactive				43.3 µM (active)			inactive			inactive			inactive
CC(C)(C)c1cc([N+](=O)[O-])cc(C(C)(C)C)c1O	inactive	inactive	inactive	inactive		inactive		5.45 µM (active)		8.63 µM (active)			inactive	inactive	8.63 µM (active)			30.6 µM (active)	inactive	inactive
C=CC(=O)N(C)C	inactive	inactive	inactive	inactive	inactive	inactive	inactive	inactive		inactive	inactive		inactive	inactive	inactive	inactive	inactive	inactive	inactive	inactive
CN(C)CCc1c[nH]c2ccc(O)cc12	inactive			inactive	inactive	inactive				inactive	inactive	inactive	inactive		inactive	42.3 µM (active)	inactive		inactive	inactive
O=C(CBr)c1ccc(O)cc1	inactive	inactive	inactive		inactive	inactive	inactive	inactive		inactive	inactive		inactive		inactive				inactive	inactive

Reference: PubChem BioAssay (Tox21)
